Screening data: PubChem BioAssay, The Scripps Research Institute Molecular Screening Center
This is a sample that favours compounds with a hit; in the whole collection about 3.5% have one here.
GPR151 activ: activators of human GPR151; AID 1508602; activation, % at 11.2 µM; Q8TDV0; 650,000 compounds, 1% hits; PathHunter beta-arrestin GPR151 cells, luminescence; in the data active = activation above about 4.9%
MITF primary: human MITF inhibition, primary screen; O75030; AlphaScreen MITF homodimerization, bead proximity signal; inhibition, % at 2.6 µM; 650,000 compounds, 0.91% hits; AID 1259374; in the data active = inhibition above about 50%
TEAD-YAP inh: TEAD-YAP interaction inhibition; HEK-TIYL cells, TEAD-Gal4/YAP UAS-luciferase luminescence; inhibition, % at 9.12 µM; 640,000 compounds, 1.4% hits; in the data active = inhibition above about 32%
FBW7 activator: activators of human E3 ligase FBW7; Q969H0; AlphaScreen FBW7–phospho-cyclin E peptide binding, activator screen; normalized activity (activation), % at 26.1 µM; 650,000 compounds, 0.13% hits; in the data active = normalized activity above about 1.9%;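 note: purified mutant Fbw7 with reduced substrate affinity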
GPR151 confirm: confirmation of human GPR151 activators; 6,700 tested, under 10 active; activation, % at 11.2 µM; AID 1508609; shares compounds with GPR151 activ; GPR151 PathHunter beta-arrestin cells, luminescence, 90 min; % of EA-reagent control over plate median;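 active = mean percent activation across replicates above the confirmation screen cutoff of 4.91%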
GPR119 counter: counter-screen for GPR151 activators: effect on human GPR119; 6,700 compounds, 0.3% hits; GPR119 PathHunter beta-arrestin cells, luminescence, 90 min; 0 = compound-well median, 100 = enzyme-acceptor control; activation, % at 11.2 µM; shares compounds with GPR151 activ;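 active = mean percent activation in the counterscreen above 29.09%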;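 note: counterscreen on off-target GPR119 to flag nonselective hits from the GPR151 activator screen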
Target sequence (Q8TDV5 whole entry, looked up): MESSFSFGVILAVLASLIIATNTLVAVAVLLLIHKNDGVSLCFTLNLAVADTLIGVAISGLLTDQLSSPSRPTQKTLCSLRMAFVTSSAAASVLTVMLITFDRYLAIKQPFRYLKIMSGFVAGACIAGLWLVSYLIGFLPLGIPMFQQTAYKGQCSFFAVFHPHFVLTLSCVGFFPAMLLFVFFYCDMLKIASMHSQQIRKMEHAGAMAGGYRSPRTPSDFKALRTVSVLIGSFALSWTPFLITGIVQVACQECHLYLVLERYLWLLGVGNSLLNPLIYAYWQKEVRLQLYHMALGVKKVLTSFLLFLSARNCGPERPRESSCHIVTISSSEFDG
Large screens that a line does not name were inactive (follow-up assays come after a bar, where shown); ! = repeats disagree.

CC(=O)c1ccc(OCC(O)CN2CCCCC2C)cc1 (stereo not drawn)	GPR151 activ 5.2 | GPR151 confirm inactive | GPR119 counter inactive
CC[C@@H]1NC(=O)[C@H]2CN(C(=O)c3cccc(Cl)c3)CCN2C1=O	GPR151 activ 13 | GPR151 confirm inactive | GPR119 counter inactive
c1ccc(-n2ncc3c(NCC4CCCO4)nnnc32)cc1 (stereo not drawn)	none
O=C(CC1C(=O)NCCN1Cc1ccc(F)c(F)c1)NCc1cccnc1 (stereo not drawn)	none
Cc1ccc([N+](=O)[O-])c(OCCOCCN2CCc3ccccc3C2)c1	GPR151 activ 5.7 | GPR151 confirm inactive | GPR119 counter inactive
O=C(NCCO)C1CCCN(c2cccc3c2C(=O)N(C2CCCCCCC2)C3=O)C1 (stereo not drawn)	GPR151 activ 5.8 | GPR151 confirm inactive | GPR119 counter inactive
FC(F)(F)c1ccc(NCCN2CCOCC2)nc1	GPR151 activ 8.2 | GPR151 confirm inactive | GPR119 counter inactive
COc1cccc(C(=O)OCc2cccc([N+](=O)[O-])c2)c1	GPR151 activ 6.9 | GPR151 confirm inactive | GPR119 counter inactive
CCCCC(C)NC(=O)C1CC(=O)N(c2ccc(OCC)cc2)C1 (stereo not drawn)	GPR151 activ 5.5 | GPR151 confirm inactive | GPR119 counter inactive
NC(=O)c1ccc(-c2ccc3c(-c4ccc(N5CCNCC5)cc4)[nH]nc3n2)cc1	GPR151 activ 5.9 | GPR151 confirm inactive | GPR119 counter inactive
COC(=O)c1cccc(Nc2nc(C)cc(C)n2)c1	GPR151 activ 12 | GPR151 confirm inactive | GPR119 counter inactive
COc1cccc(C(=O)Nc2cc(=O)n(C)c(=O)n2C)c1	GPR151 activ 10 | GPR151 confirm inactive | GPR119 counter inactive
C=CCNC(=S)NNC(=O)c1ccccc1OCCC	none
CCOCCn1c(=O)c2c(nc3n(-c4cccc(Cl)c4C)c(C)cn23)n(C)c1=O	none
O=C1N[C@@H](Cc2cnc[nH]2)C(=O)N2CCN(C(=O)c3ccc(F)cc3)C[C@H]12	GPR151 activ 6.0 | GPR151 confirm inactive | GPR119 counter inactive
COc1ccc(-c2nnc(SCC(=O)Nc3ccc(F)c(Cl)c3)o2)cc1	GPR151 activ 5.0 | GPR151 confirm inactive | GPR119 counter inactive
COc1cccc(CN2CCN(C(=O)c3ccno3)[C@@H](C)C2)c1	none
CCCCN(C)C(=O)c1nc2ccccn2c1CN(C)Cc1nonc1C	none
CC(C)(C)NC(=O)NC(=O)COC(=O)Cc1ccc(Cl)c(Cl)c1	GPR151 activ 7.2 | GPR151 confirm inactive | GPR119 counter inactive
COC(=O)c1ccccc1NC(=O)CN(c1ccc(F)c(Cl)c1)S(C)(=O)=O	GPR151 activ 13.0 | GPR151 confirm inactive | GPR119 counter 30.9
O=C1C[C@@H](O)C(O)[C@@H]2[C@@H]3C(=O)N(Cc4ccc5c(c4)OCO5)C(=O)[C@@H]3CC[C@@H]12 (stereo partly drawn)	none (no result: TEAD-YAP inh)
O=C(CN(CC1CCCO1)C(=O)CCC(=O)Nc1nccs1)NCc1ccccc1 (stereo not drawn)	GPR151 activ 9.4 | GPR151 confirm inactive | GPR119 counter inactive
N#Cc1ccc(-c2cccs2)nc1SCCOc1ccccc1	none
COc1ccc(C(NC(C)=O)c2cc(Cl)c3cccnc3c2O)cc1 (stereo not drawn)	GPR151 activ 5.1, MITF primary 62, TEAD-YAP inh 84 | GPR151 confirm inactive | GPR119 counter inactive
CC(C)SC(=N)N	none (no result: TEAD-YAP inh)
CCOC(=O)c1c(N)sc(-c2ccccc2)c1C	GPR151 activ 6.2 | GPR151 confirm inactive | GPR119 counter inactive
Cc1ccccc1Nc1c(C)c(C)nc2ncnn12	none
COc1ccc2c(c1)CCc1c(C(=O)Nc3cccc(C(C)=O)c3)noc1-2	none
Cn1ncc2c(NCCc3ccc(Cl)cc3Cl)ncnc21	GPR151 activ 5.0 | GPR151 confirm inactive | GPR119 counter 35
COc1ccc(/C=C(/NC(=O)c2ccc(C)cc2)C(=O)O)c(OC)c1	GPR151 activ 5.3 | GPR151 confirm inactive | GPR119 counter inactive
Cc1nn(C)c(C)c1-c1ncc(C(=O)Nc2ccccc2)s1	GPR151 activ 5.7 | GPR151 confirm inactive | GPR119 counter inactive
COc1ccc(CNc2ccnc3c(-c4ccc(OC)cc4)cnn23)cc1	none
COc1ccc(OC)c(/C=C2/SC(=S)N(C(CC(=O)O)C(=O)O)C2=O)c1 (stereo not drawn)	none
NNC(=O)CCCNS(=O)(=O)c1ccc([N+](=O)[O-])cc1	GPR151 activ 5.7 | GPR151 confirm inactive | GPR119 counter inactive
CC(C(=O)O/N=C(\N)c1ccncc1)c1ccc([N+](=O)[O-])cc1 (stereo not drawn)	GPR151 activ 21 | GPR151 confirm inactive | GPR119 counter inactive
CCN(CCCNC(=O)CCNC(=O)Cn1cnc2sc3c(c2c1=O)CCCC3)c1cccc(C)c1	none
CC(O)CCC(=O)N/N=C/c1cc([N+](=O)[O-])ccc1O (stereo not drawn)	GPR151 activ 10 | GPR151 confirm inactive | GPR119 counter inactive
Cc1cccc(NC(=O)CC(C)S(=O)(=O)c2ccc3c(c2)SCC(=O)N3)c1C (stereo not drawn)	GPR151 activ 5.8 | GPR151 confirm inactive | GPR119 counter inactive
CCC(C)C(=O)N1CCC(n2nccc2NC(=O)Nc2cccc(F)c2)CC1 (stereo not drawn)	GPR151 activ 6.6 | GPR151 confirm inactive | GPR119 counter inactive
CN(C)c1ccc2c3c(cccc13)C(=O)N(CCO)C2=O	none
COc1ccc(OC)c(NC(=O)CCN(C)Cc2ccccc2)c1	GPR151 activ 11 | GPR151 confirm inactive | GPR119 counter inactive
COc1ccc(C(=O)OC(C)CN2CCCC2)cc1 (stereo not drawn)	none
COCCn1c(SCc2cccc(Cl)c2)nc2c([nH]c3ccccc32)c1=O	GPR151 activ 11 | GPR151 confirm inactive | GPR119 counter inactive
O=[N+]([O-])c1ccc(Sc2cccc3cccnc23)c2nonc12	none
N#CC1(C#N)[C@H](c2ccccc2)[C@@H](C(=O)c2ccc(F)cc2)N2c3ccc(Cl)cc3C=C[C@@H]21	none
C=CCN=c1scc(-c2ccc(C)cc2)n1/N=C(\C)c1cccnc1	none
COc1ccc(S(=O)(=O)NCCSC(C)(C)C)c(Cl)c1Cl	GPR151 activ 8.6 | GPR151 confirm inactive | GPR119 counter inactive
CCOc1ccccc1NC(=O)C1=C(C)NC(=S)NC1c1c(OC)ccc2ccccc12 (stereo not drawn)	none
COc1ccc(N2CCN(C3CCCN(C(=O)CCN4CCCCO4)C3)CC2)cc1 (stereo not drawn)	GPR151 activ 5.3 | GPR151 confirm inactive | GPR119 counter inactive
Cc1ccn2c(C(=O)N/N=C\c3ccccc3[N+](=O)[O-])c(C)nc2c1	none
CCC(C)NC(=O)C1=C(C)C(=O)OC12CCCCCC2 (stereo not drawn)	none
O=C(c1ccc(Cl)cc1)c1cc(NC(=O)c2cc(Br)cc(Br)c2O)ccc1Oc1ccc(Cl)cc1	GPR151 activ 9.6 | GPR151 confirm inactive | GPR119 counter inactive
